Inconclusive results are not listed. Calls of active or inactive are those of the source. Calls follow the shape of the dose curve; as a rule, active = well fitted cell-killing curve with a large enough effect; inconclusive = small, poorly fitted or top-dose-only effect; inactive = no such curve, though single readings can be large or run the other way.
Potency is read from the fitted curve at half-maximal effect.

The nature of this test: qHTS of pediatric cancer cell lines to identify multiple opportunities for drug repurposing: Primary screen for SK-N-MC cells (AID 1347093). The note with it: SK-N-MC viability, CellTiter-Glo luminescence, 48 h; series mostly up to 46 µM; activity change, negative = cytotoxic: at the top concentration. The source says:
Drug repurposing or repositioning has been offered as a strategy for drug development in oncology programs. This approach has special potential for childhood cancers and other rare or orphan diseases, where the expected return on new drug development has been a disincentive to pharmaceuticals.
In this project we exploit the poly-pharmacology of drugs to discover new indications via phenotypic screening of a panel of 19 well-characterized cell lines derived from solid tumors seen in children and adolescents. The goal is to identify approved drugs with previously unrecognized anticancer properties that has the potential to reveal new mechanisms and biological processes involved in carcinogenesis or drug resistance. We employed a titration-based paradigm (quantitative high-throughput screening or qHTS), where all compounds were tested at multiple concentrations for their effect on cell viability. Concentration-response curves (CRCs) were derived directly from the primary screen, and both potency and efficacy values were used to identify compounds with robust bioactivity profiles. We screened the NIH Chemical Genomics Center (NCGC) Pharmaceutical Collection (NPC) and Mechanism Interrogation Plate (MIPE) small molecule collections of approved and investigational compounds against these cell lines; and measured metabolically active cells after 48 hours of compound treatment as a proxy for cell viability.
Assay Submitter: Nathalia J. Martinez, National Center for Advancing Translational Sciences, National Institutes of Health, Rockville, MD, USA; email: natalia.martinez@nih.gov
[1] Shen, M et al. Quantitative high-throughput phenotypic screening of pediatric cancer cell lines identifies multiple opportunities for drug repurposing. Oncotarget 2017 Dec 19;9(4):4758-4772. PMID 29435139.
The cells were obtained from University of North Carolina (UNC), Pediatric Preclinical Testing Program (PPT), and Coriell Institute (CI).
qHTS cell viability assay:
Cells were assayed in growth media at a density of 500-1,000 cells/well. Five microliters of cells were dispensed into 1,536-well, white, solid-bottom, TC-treated plates (Greiner Bio One) using a multidrop dispenser and incubated at 37 degrees C, 5% CO2, under a humidified atmosphere for 5 hours. Twenty-three nanoliters of compounds and controls (neutral control DMSO or positive control bortezomib at final concentration of 2.3 µM) were subsequently transferred by Kalypsys pintool. For primary screens, the MIPE collection was tested at 11-point dilutions (final concentrations range from 0.78 nM to 46 µM) and the NPC collection at 8-point dilutions (final concentrations range from 0.59nM to 46 µM). Compounds tested in follow-up screens were assayed at 11-point dilutions. Cells were incubated for 48 hours, followed by addition of 3 uL of CellTiter-Glo (Promega). After a 15 min incubation at room temperature, samples were analyzed for luminescence intensity using a ViewLux High-throughput CCD imager equipped with clear filters.
Regarding `Cn1cc(-c2cnn3c(N)c(Br)c([C@H]4CCCNC4)nc23)cn1`, the Potency was 0.0935 µM (active). Take `CC(=O)NC(CS)C(=O)O` (stereo not given): the “activity change, negative = cytotoxic” value was -31% (inactive). On to `N#Cc1c(C2CCNCC2)cc(-c2c(O)cccc2OCC2CC2)nc1N`, for which the Potency was 1.05 µM (active). Same read-out and setting: to `C=CC(=O)N1CCc2ccc(-n3c(=O)ccc4cnc5ccc(-c6cnn(C)c6)cc5c43)cc21` belongs 1.48 µM (active); to `C=Cc1c(C)c2cc3nc(cc4[nH]c(cc5nc(cc1[nH]2)C(C)=C5CCC(=O)O)c(CCC(=O)OC)c4C)[C@@]1(C)C3=CC=C(C(=O)OC)[C@H]1C(=O)OC`, 0.059 µM (active). Still for that read-out and setting: to `CNC(=O)c1ccc(Nc2cc(Nc3ccccc3S(=O)(=O)C(C)C)c3cc[nH]c3n2)nc1` belongs 0.743 µM (active). Take `O=C(O)C[C@H](O)C[C@H](O)C=Cc1c(C2CC2)nc2ccccc2c1-c1ccc(F)cc1`: the Potency is 4.69 µM (active). Same read-out and setting: as for `Oc1cc(-c2nc(-c3ccccc3)[nH]c2-c2ccncc2)ccc1Cl`, the figure is 0.662 µM (active). On the same count and under the same terms, to `COC(=O)[C@@H]1[C@H]2C[C@@H]3c4[nH]c5ccccc5c4CCN3C[C@@H]2CC[C@@H]1O` belongs 2.96 µM (active); to `Cn1cnc(=N)c2[nH]cnc21`, 0.0833 µM (active); to `CC(C)c1cnn2c(NCc3ccccc3)cc(NCCCCCCN)nc12`, 0.662 µM (active). Still for that read-out and setting: to `CN(C)c1ccc2cc(C(=O)N[C@@H](CCCN=C(N)CCl)C(=O)NCc3ccccc3)ccc2c1` belongs 3.32 µM (active); to `c1ccc2c(Oc3nc(Nc4ccc(N5CCOCC5)cc4)c4ncn(C5CCCCC5)c4n3)cccc2c1`, 11.8 µM (active). With `COc1cc(C(C)C)c(Oc2cnc(NC(CO)CO)nc2N)cc1I`, the Potency was 1.05 µM (active).

As for `COc1ccnc2[nH]cc(C(=O)C(=O)N3CCN(C(=O)c4ccccc4)C[C@@H]3C)c12`, the “activity change, negative = cytotoxic” value was 10.3% (inactive).

As to `COc1ccc(CCC(=O)c2c(O)cc(O[C@@H]3O[C@H](CO)[C@@H](O)[C@H](O)[C@@H]3O[C@@H]3O[C@@H](C)[C@H](O)[C@@H](O)[C@@H]3O)cc2O)cc1O`, the Potency was 3.32 µM (active).

Turning to `C[C@H](CCC(=O)O)[C@H]1CC[C@H]2[C@@H]3[C@H](O)C[C@@H]4C[C@H](O)CC[C@]4(C)[C@@H]3CC[C@]12C`, the “activity change, negative = cytotoxic” value is -19.6% (inactive). Consider `C#C[C@]1(O)CC[C@@H]2[C@@H]3CCc4cc(O)ccc4[C@H]3CC[C@@]21C`, for which the Potency is 11.8 µM (active). On the same count and under the same terms, as for `CCN(CC)Cc1ccc2cc(COC(=O)Nc3ccc(C(=O)NO)cc3)ccc2c1`, the figure is 0.833 µM (active); as for `O=C1CSC(=O)N1C(CCc1ccncc1)COc1ccc(-c2cccc([N+](=O)[O-])c2)cc1` (stereo not given), 10.5 µM (active). The same measure, in the same setting: as for `COc1cc(C(=O)NC2CCN(C)CC2)ccc1Nc1ncc2c(n1)N(C1CCCC1)CCC(=O)N2C(C)C`, the figure is 1.18 µM (active).

With `CCOC(=O)N1CCN([N+]([O-])=NOc2ccc([N+](=O)[O-])cc2[N+](=O)[O-])CC1`, the Potency is 8.33 µM (active).

Turning to `CCCNC(=O)[C@H]1O[C@H]1C(=O)N[C@H](C(=O)N1CCC[C@@H]1C(=O)OC)C(C)CC` (stereo not given in full), the Potency was 2.64 µM (active). `O=C(O)CCCCC(CCSCc1ccccc1)SCc1ccccc1` (stereo not given): the Potency was 9.35 µM (active). Still for that read-out and setting: as for `O=C(O)c1ccc(Nc2ncc3c(n2)-c2ccc(Cl)cc2C(c2c(F)cccc2F)=NC3)cc1`, the figure is 0.662 µM (active). Turning to `C[C@@H]1C(=O)O[C@H]2CC34[C@H]5C[C@@H](C(C)(C)C)C36[C@H](OC(=O)[C@@H]6O)O[C@@]4(C(=O)O5)[C@]21O` (stereo not given in full), the “activity change, negative = cytotoxic” value was -4.41% (inactive). For the compound `N=c1ccn2c(n1)O[C@H]1[C@@H](O)[C@@H](CO)O[C@H]12`, the Potency is 11.8 µM (active).

Turning to `CC(=O)O[C@]1(C(C)=O)CC[C@H]2[C@@H]3C=C(C)C4=CC(=O)CC[C@]4(C)[C@@H]3CC[C@@]21C`, the Potency is 2.09 µM (active). On to `COc1cc(C)c(C=CC(C)=CC=CC(C)=CC(=O)O)c(C)c1C`, for which the Potency was 18.7 µM (active). Still for that read-out and setting: as for `CN(CC(=O)N(Cc1ccc(C2CCCCC2)cc1)c1ccc(C(=O)O)c(O)c1)S(=O)(=O)c1c(F)c(F)c(F)c(F)c1F`, the figure is 1.48 µM (active); as for `COc1cccc2c1C(=O)c1c(O)c3c(c(O)c1C2=O)C[C@@](O)(C(=O)CO)C[C@@H]3O[C@H]1C[C@H](N)[C@@H](O)[C@H](C)O1`, 0.235 µM (active); as for `COc1cccc2c1C(=O)c1c(O)c3c(c(O)c1C2=O)C[C@@](O)(C(C)=O)C[C@H]3O[C@H]1C[C@H](N)[C@H](O)[C@H](C)O1`, 0.0469 µM (active). Regarding `CC(O)(C#Cc1ccc2c(c1)N(c1nc(N)ncc1Cl)CC2)c1nccs1` (stereo not given), the Potency was 2.35 µM (active). On the same count and under the same terms, to `COC[C@H](NC(=O)c1cnc(C)s1)C(=O)N[C@@H](COC)C(=O)N[C@@H](Cc1ccccc1)C(=O)[C@@]1(C)CO1` belongs 0.0296 µM (active); to `C=C1C(=O)O[C@H]2[C@@H]1CCC(C)=CCC[C@@]1(C)O[C@@H]21`, 7.43 µM (active). As for `O=c1ccn([C@@H]2O[C@H](CO)[C@H](O)[C@@H]2F)c(=O)[nH]1`, the Potency was 8.33 µM (active). With `CCc1cc(C(C)=NOCc2ccc(C3CCCCC3)c(C(F)(F)F)c2)ccc1CN1CC(C(=O)O)C1`, the Potency was 0.0372 µM (active).

As to `Cc1ccccc1C(=O)Nc1ccc(C(=O)N2CCCC(O)c3cc(Cl)ccc32)c(C)c1` (stereo not given), the “activity change, negative = cytotoxic” value was -20.2% (inactive). The same measure, in the same setting: as for `C[C@H](CCC(=O)O)[C@H]1CCC2C3C[C@H](O)[C@@H]4C[C@H](O)CC[C@]4(C)C3CC[C@@]21C` (stereo not given in full), the figure is 14.7% (inactive). `COc1cc(C[C@@H](CO)[C@H](CO)Cc2ccc(O)c(OC)c2)ccc1O`: the Potency is 0.209 µM (active).

The record behind these values is PubChem BioAssay (NCATS).
